Experimental data taken from PubChem BioAssay (Tox21).
Where “and” joins values, the source holds several entries; their conditions need not be identical. Equal values may be shown once. Records with an inconclusive call do not appear. Entries that show only a call come without a potency. A structure can be active in one record and inactive in another. Calls of active or inactive are those of the source. Unless noted, the call rests on the fitted dose curve; in most records, active means well fitted curve in the direction sought with a large enough effect in the repeat runs; inconclusive means weak or mixed curves; inactive means no such curve, though single readings can be large; an effect the other way counts as inactive or inconclusive.

Key:
[1] = A CellTox Green Cytotoxicity Assay to monitor cytotoxicity in HEK293 cells - 32 hour (AID 1224881); further: nearly all actives have a fitted effect of over 40% in size; further: potency means the concentration at half of the fitted maximal effect
Procedure, shortened: (§1)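 Fluorescence intensity, read at 0, 8, 16, 24, 32 and 40 h of compound treatment, reflected dye binding to DNA of dead HEK293 cells; compounds (23 nL, DMSO) were added 5 h after plating cells with reagent.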

[2] = A CellTox Green Cytotoxicity Assay to monitor cytotoxicity in HepG2 cells - 0 hour (AID 1224882); further: nearly all actives have a fitted effect of over 35% in size
Procedure, shortened: (§2)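 Using 1536-well format, dye-containing HepG2 suspension was seeded, allowed 5 h at 37 C/5% CO2, dosed by pintool with compounds, positive and negative controls, and imaged for fluorescence across 40 h.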

[3] = A CellTox Green Cytotoxicity Assay to monitor cytotoxicity in HepG2 cells - 32 hour (AID 1224883); further: nearly all actives have a fitted effect of over 50% in size; further: potency means the concentration at half of the fitted maximal effect
Procedure, shortened: as §2

[4] = A CellTox Green Cytotoxicity Assay to monitor cytotoxicity in HEK293 cells - 8 hour (AID 1224884); further: nearly all actives have a fitted effect of over 35% in size
Procedure, shortened: as §1

[5] = qHTS RealTime-Glo MT Cell Viability Assay in HepG2 cells - 16 hour (AID 1224885); further: nearly all actives have a fitted effect of over 50% in size
Procedure, shortened: (§3)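 HepG2 cells (600/well) were dispensed with RealTime-Glo reagents, incubated 5 h at 37 °C, then treated with compounds in DMSO for up to 40 h. Nonlytic NanoLuc luminescence reflecting viable cells was read at each stated time point.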

[6] = qHTS RealTime-Glo MT Cell Viability Assay in HEK293 cells - 24 hour (AID 1224886); further: nearly all actives have a fitted effect of over 50% in size; further: potency means the concentration at half of the fitted maximal effect
Procedure, shortened: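 HEK293 cells seeded with NanoLuc/prosubstrate reagent, rested 5 h at 37 C, then dosed and kept at 37 C up to 40 h. Nonlytic real-time luminescence from viable cells read at 0, 8, 16, 24, 32 and 40 h.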

[7] = qHTS RealTime-Glo MT Cell Viability Assay in HEK293 cells - 8 hour (AID 1224887); further: nearly all actives have a fitted effect of over 50% in size; further: potency means the concentration at half of the fitted maximal effect
Procedure, shortened: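 Viable HEK293 cells reduce a cell-permeant prosubstrate; the product diffuses out and is consumed by NanoLuc in the medium to give light. Compounds went in after a 5 h incubation and plates were read over the treatment course.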

[8] = A CellTox Green Cytotoxicity Assay to monitor cytotoxicity in HEK293 cells - 16 hour (AID 1224888); further: nearly all actives have a fitted effect of over 35% in size
Procedure, shortened: as §1

[9] = qHTS RealTime-Glo MT Cell Viability Assay in HepG2 cells - 0 hour (AID 1224889); further: nearly all actives have a fitted effect of over 50% in size; further: potency means the concentration at half of the fitted maximal effect
Procedure, shortened: as §3

[10] = A CellTox Green Cytotoxicity Assay to monitor cytotoxicity in HepG2 cells - 8 hour (AID 1224890); further: nearly all actives have a fitted effect of over 45% in size
Procedure, shortened: as §2

[11] = qHTS assay to identify small molecule antagonists of the androgen receptor (AR) signaling pathway using the MDA cell line in the presence of 0.5 nM R1881 - cell viability counter screen (AID 1259242); further: nearly all actives have a fitted effect of over 45% in size
Procedure, shortened: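 Viability of MDA-kb2 cells was multiplexed with the luciferase AR readout; after 16 hr with compounds and R1881 at 0.5 nM final, CellTiter-Fluor fluorescence was recorded.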

[12] = biological target: Estrogen receptor (Homo sapiens) (UniProt P03372); test: qHTS assay to identify small molecule antagonists of the estrogen receptor alpha (ER-alpha) signaling pathway using the BG1 cell line in the presence of 0.1 nM 17-beta-estradiol (AID 1259244); further: nearly all actives have a fitted effect of over 50% in size
Sequence of Estrogen receptor (Homo sapiens) (P03372 whole entry, looked up): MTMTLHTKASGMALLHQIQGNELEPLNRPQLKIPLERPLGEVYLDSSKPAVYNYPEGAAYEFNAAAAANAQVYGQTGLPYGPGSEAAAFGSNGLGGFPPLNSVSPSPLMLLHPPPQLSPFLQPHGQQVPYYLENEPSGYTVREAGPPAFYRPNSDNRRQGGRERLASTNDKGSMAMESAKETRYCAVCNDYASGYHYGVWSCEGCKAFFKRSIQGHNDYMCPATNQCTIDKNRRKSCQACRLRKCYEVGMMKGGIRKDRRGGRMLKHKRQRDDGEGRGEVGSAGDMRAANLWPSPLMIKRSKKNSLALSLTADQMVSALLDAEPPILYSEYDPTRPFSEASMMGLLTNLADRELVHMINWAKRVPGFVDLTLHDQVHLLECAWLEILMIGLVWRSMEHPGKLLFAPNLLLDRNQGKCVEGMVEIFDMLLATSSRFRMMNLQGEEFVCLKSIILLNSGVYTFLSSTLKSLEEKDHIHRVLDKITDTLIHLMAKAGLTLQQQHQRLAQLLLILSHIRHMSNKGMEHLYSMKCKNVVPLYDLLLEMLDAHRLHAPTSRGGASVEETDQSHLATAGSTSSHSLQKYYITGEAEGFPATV
Procedure, shortened: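 Estradiol at 0.1 nM (final) stimulates the endogenous ER-alpha of VM7Luc4E2 cells carrying an ERE-driven luciferase; compounds are co-incubated 22 h at 37C and luciferase output quantified by luminescence.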

[13] = qHTS assay to identify small molecule phospholipidosis (PLD) inducers (AID 1259344; active means well fitted curve in the direction sought with a large enough effect; an effect the other way counts as inactive or inconclusive)
Procedure, shortened: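 HepG2 cells on collagen I, attached 4 h at 37 C, were co-treated with compound and LipidTOX Red dye for 24 h at 37 C, then fixed with paraformaldehyde plus Hoechst 33342 and imaged by high-content microscopy for phospholipid accumulation.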

[14] = qHTS assay to identify small molecule HDAC inhibitors (AID 1259364); further: potency means the concentration at half of the fitted maximal effect;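 further: wild-type HCT-116 cells with endogenous class I/II HDAC activity; nearly all actives have a fitted effect of over 45% in size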
Procedure, shortened: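 Read-out: luminescence of HDAC-Glo I/II reagent, 30 min RT, reflecting class I/II deacetylase activity in whole HCT-116 cells pre-exposed 2 h to DMSO-dissolved compounds.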

[15] = qHTS assay to identify small molecule HDAC inhibitors - cell viability counter screen (AID 1259365)
Procedure, shortened: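 Cytotoxicity was gauged in wild-type HCT-116 cells after a brief 2hr treatment with DMSO-dissolved compounds at 37C and 5% CO2, using CellTiter-Glo luminescence developed for 30min at room temperature.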

[16] = qHTS assay to identify small molecule agonists of the sonic hedgehog signaling (Shh) pathway - cell viability counter screen (AID 1259366); further: nearly all actives have a fitted effect of over 50% in size
Procedure, shortened: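 Stable Gli1-Luc NIH/3T3 clone, 2,000 cells/well. Compound exposure 24hr at 37C. Read-out: CellTiter-Fluor fluorescence.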

[17] = qHTS assay to identify small molecule antagonists of the sonic hedgehog signaling (Shh) pathway - cell viability counter screen (AID 1259367); further: nearly all actives have a fitted effect of over 55% in size
Procedure, shortened: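 NIH/3T3-derived Gli1-Luc reporter cells (2,000 per well) rested 4 hr at 37 C, then received DMSO compounds plus conditioned medium. After 23 hr of treatment, CellTiter-Fluor was added for 1 hr at 37C and fluorescence read.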

[18] = qHTS assay to identify small molecule agonists of the sonic hedgehog signaling (Shh) pathway (AID 1259368; calls by dose curve;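 further: NIH/3T3-derived 3T3Gli1-Luc cells carrying a stable Gli1-driven firefly luciferase reporter; series mostly up to about 92 µM; nearly all actives have a fitted effect of over 15% in size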)
Procedure, shortened: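 A Gli1 transcriptional response element controlled firefly luciferase in 3T3Gli1-Luc cells. Compounds and a positive control were added 4 hr after plating, and cells were incubated a further 24 hr at 37 C before luminescence detection.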

[19] = qHTS assay to identify small molecule antagonists of the estrogen receptor alpha (ER-alpha) signaling pathway using the BG1 cell line in the presence of 0.1 nM 17-beta-estradiol - cell viability counter screen (AID 1259241); further: nearly all actives have a fitted effect of over 40% in size
Procedure, shortened: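 Viability in VM7Luc4E2 cells after 22 hr compound exposure under 0.1 nM 17beta-estradiol stimulation, by CellTiter-Fluor.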

[20] = biological target: Androgen receptor (Homo sapiens) (UniProt P10275); test: qHTS assay to identify small molecule antagonists of the androgen receptor (AR) signaling pathway using the MDA cell line in the presence of 0.5 nM R1881 (AID 1259243); further: nearly all actives have a fitted effect of over 50% in size
Sequence of Androgen receptor (Homo sapiens) (P10275 whole entry, looked up): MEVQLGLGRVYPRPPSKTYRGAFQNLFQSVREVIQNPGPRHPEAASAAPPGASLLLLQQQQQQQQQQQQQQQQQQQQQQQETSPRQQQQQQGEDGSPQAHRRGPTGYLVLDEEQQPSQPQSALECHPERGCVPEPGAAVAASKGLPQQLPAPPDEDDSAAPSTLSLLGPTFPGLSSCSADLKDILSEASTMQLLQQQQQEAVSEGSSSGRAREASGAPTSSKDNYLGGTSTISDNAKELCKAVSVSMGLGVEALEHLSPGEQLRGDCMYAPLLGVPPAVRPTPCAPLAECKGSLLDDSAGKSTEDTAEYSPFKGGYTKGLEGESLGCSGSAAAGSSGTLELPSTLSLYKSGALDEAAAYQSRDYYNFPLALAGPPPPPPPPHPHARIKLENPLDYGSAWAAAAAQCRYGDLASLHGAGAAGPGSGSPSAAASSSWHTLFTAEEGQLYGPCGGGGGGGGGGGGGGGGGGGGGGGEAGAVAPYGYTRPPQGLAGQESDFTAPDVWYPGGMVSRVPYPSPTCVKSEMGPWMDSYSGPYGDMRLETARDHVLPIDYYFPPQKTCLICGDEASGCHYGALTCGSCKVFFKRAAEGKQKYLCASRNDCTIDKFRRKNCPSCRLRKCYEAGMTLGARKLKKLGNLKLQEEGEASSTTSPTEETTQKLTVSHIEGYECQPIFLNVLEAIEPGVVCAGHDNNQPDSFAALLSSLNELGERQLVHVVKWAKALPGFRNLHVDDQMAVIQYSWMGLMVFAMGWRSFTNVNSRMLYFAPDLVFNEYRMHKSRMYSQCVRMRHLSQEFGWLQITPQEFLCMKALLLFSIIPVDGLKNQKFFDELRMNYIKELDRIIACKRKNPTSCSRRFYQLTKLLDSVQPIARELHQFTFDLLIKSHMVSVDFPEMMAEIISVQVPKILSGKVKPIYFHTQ
Procedure, shortened: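 Reporter cells cultured without CO2 receive test chemicals, then 0.5 nM R1881 final; after 16 hr at 37C, ONE-Glo is added and light output recorded.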

## CNC[C@H](O)c1ccc(O)c(O)c1
[1]
  Potency: inactive
[2]
  Potency: inactive
[3]
  Potency: inactive
[4]
  Potency: inactive
[5]
  Potency: inactive
[6]
  Potency: inactive
[7]
  Potency: inactive
[8]
  Potency: inactive
[9]
  Potency: inactive
[10]
  Potency: inactive
[11]
  Potency: inactive
[12]
  Potency: inactive
[13]
  Potency: inactive
[14]
  Potency: inactive
[15]
  outcome: inactive
[16]
  Potency: inactive
[17]
  viability change, negative = cytotoxic: -0.782% [at 19 µM] (inactive)
[18]
  Potency: inactive

## CC(C)(C)c1cccc(C(C)(C)C)c1O
[1]
  Potency: 53.7 µM (active) and inactive
[2]
  Potency: inactive
[3]
  Potency: inactive
[4]
  Potency: inactive
[5]
  Potency: inactive
[6]
  Potency: 24 µM (active) and inactive
[7]
  Potency: 47.9 µM (active) and inactive
[8]
  Potency: inactive
[9]
  Potency: inactive
[10]
  Potency: inactive
[11]
  Potency: inactive
[12]
  Potency: inactive
[14]
  Potency: inactive
[15]
  outcome: inactive
[16]
  Potency: inactive
[17]
  Potency: inactive
[18]
  Potency: inactive

## CC(C)(Oc1ccc(Cl)cc1)C(=O)O
[1]
  Potency: inactive
[2]
  Potency: inactive
[3]
  Potency: inactive
[4]
  Potency: inactive
[5]
  Potency: inactive
[6]
  Potency: inactive
[7]
  Potency: inactive
[8]
  Potency: inactive
[9]
  Potency: inactive
[10]
  Potency: inactive
[11]
  Potency: inactive
[13]
  Potency: inactive
[14]
  Potency: inactive
[15]
  outcome: inactive
[16]
  Potency: inactive
[17]
  Potency: inactive
[18]
  Potency: inactive

## C=CC(C)(O)CCC=C(C)C (stereo not drawn)
[1]
  Potency: inactive
[2]
  Potency: inactive
[3]
  Potency: inactive
[4]
  Potency: inactive
[5]
  Potency: inactive
[6]
  Potency: inactive
[7]
  Potency: inactive
[8]
  Potency: inactive
[9]
  Potency: inactive
[10]
  Potency: inactive
[19]
  Potency: inactive
[11]
  Potency: inactive
[14]
  Potency: inactive
[15]
  outcome: inactive
[16]
  Potency: inactive
[17]
  Potency: inactive
[18]
  Potency: inactive

## Cc1ccc(N)c([N+](=O)[O-])c1
[1]
  Potency: inactive
[2]
  Potency: inactive
[3]
  Potency: inactive
[4]
  Potency: inactive
[5]
  Potency: inactive
[6]
  Potency: inactive
[7]
  Potency: inactive
[8]
  Potency: inactive
[9]
  Potency: inactive
[10]
  Potency: inactive
[11]
  Potency: inactive
[12]
  Potency: inactive
[14]
  Potency: inactive
[15]
  outcome: inactive
[16]
  Potency: inactive
[17]
  Potency: inactive
[18]
  Potency: inactive

## O=C(O)CCCCCCCCCCCC(=O)O
[1]
  Potency: inactive
[2]
  Potency: inactive
[3]
  Potency: inactive
[4]
  Potency: inactive
[5]
  Potency: inactive
[6]
  Potency: inactive
[7]
  Potency: inactive
[8]
  Potency: inactive
[9]
  Potency: inactive
[10]
  Potency: inactive
[11]
  Potency: inactive
[14]
  Potency: 30.1 µM (active) and 27.3 µM (active)
[15]
  outcome: inactive
[16]
  Potency: inactive
[17]
  Potency: inactive
[18]
  Potency: inactive

## C[C@]12CC[C@@H]3c4ccc(O)cc4CC[C@H]3[C@@H]1CC[C@H]2O
[1]
  Potency: inactive
[2]
  Potency: inactive
[3]
  Potency: 11.2 µM (active) and 34.7 µM (active)
[4]
  Potency: inactive
[5]
  Potency: inactive
[6]
  Potency: 5.59 µM (active) and 13.8 µM (active)
[7]
  Potency: inactive
[8]
  Potency: inactive
[9]
  Potency: inactive
[10]
  Potency: inactive
[19]
  Potency: inactive
[11]
  Potency: inactive
[14]
  Potency: inactive
[15]
  outcome: inactive
[16]
  Potency: inactive
[17]
  Potency: inactive
[18]
  Potency: inactive

## CC(=O)[C@H]1CC[C@H]2[C@@H]3CC=C4C[C@@H](O)CC[C@]4(C)[C@H]3CC[C@]12C
[1]
  Potency: inactive
[2]
  Potency: inactive
[3]
  Potency: inactive
[4]
  Potency: inactive
[5]
  Potency: inactive
[6]
  Potency: inactive
[7]
  Potency: inactive
[8]
  Potency: inactive
[9]
  Potency: inactive
[10]
  Potency: inactive
[11]
  Potency: inactive
[12]
  Potency: inactive
[14]
  Potency: inactive
[15]
  outcome: inactive
[16]
  Potency: inactive
[17]
  Potency: inactive
[18]
  Potency: inactive

## CC(=O)Nc1ccc2c(c1)Cc1cc(NC(C)=O)ccc1-2
[1]
  Potency: inactive
[2]
  Potency: inactive
[3]
  Potency: inactive
[4]
  Potency: inactive
[5]
  Potency: inactive
[6]
  Potency: inactive
[7]
  Potency: inactive
[8]
  Potency: inactive
[9]
  Potency: inactive
[10]
  Potency: inactive
[11]
  Potency: inactive
[12]
  Potency: inactive
[14]
  Potency: inactive
[15]
  outcome: inactive
[16]
  Potency: inactive
[17]
  Potency: inactive
[18]
  Potency: inactive

## CC[C@]12CCCN3CCc4c(n(c5ccccc45)[C@@](O)(C(=O)OC)C1)[C@@H]32
[1]
  Potency: inactive
[2]
  Potency: inactive
[3]
  Potency: inactive
[4]
  Potency: inactive
[5]
  Potency: inactive
[6]
  Potency: inactive
[7]
  Potency: inactive
[8]
  Potency: inactive
[9]
  Potency: inactive
[10]
  Potency: inactive
[11]
  Potency: inactive
[20]
  Potency: inactive
[13]
  Potency: inactive
[14]
  Potency: inactive
[15]
  outcome: inactive
[16]
  Potency: inactive
[17]
  Potency: inactive
[18]
  Potency: inactive

## C1COCCN1
[1]
  Potency: inactive
[2]
  Potency: inactive
[3]
  Potency: inactive
[4]
  Potency: inactive
[5]
  Potency: inactive
[6]
  Potency: inactive
[7]
  Potency: inactive
[8]
  Potency: inactive
[9]
  Potency: inactive
[10]
  Potency: inactive
[11]
  Potency: inactive
[12]
  Potency: inactive
[14]
  Potency: inactive
[15]
  outcome: inactive
[16]
  Potency: inactive
[17]
  Potency: inactive
[18]
  Potency: inactive

## CC(=O)O[C@]1(C(C)=O)CC[C@H]2[C@@H]3C=C(Cl)C4=CC(=O)CC[C@]4(C)[C@H]3CC[C@@]21C
[1]
  Potency: inactive
[2]
  Potency: inactive
[3]
  Potency: inactive
[4]
  Potency: inactive
[5]
  Potency: inactive
[6]
  Potency: 21.8 µM (active)
[8]
  Potency: inactive
[9]
  Potency: 346 nM (active) and 477 nM (active)
[10]
  Potency: inactive
[19]
  Potency: inactive
[11]
  Potency: inactive
[12]
  Potency: inactive
[13]
  Potency: inactive
[14]
  Potency: inactive
[15]
  outcome: inactive
[16]
  Potency: inactive
[17]
  Potency: inactive
[18]
  Potency: inactive

## c1ccc2cc3ccccc3cc2c1
[1]
  Potency: inactive
[2]
  Potency: inactive
[3]
  Potency: inactive
[4]
  Potency: inactive
[5]
  Potency: inactive
[6]
  Potency: inactive
[7]
  Potency: inactive
[8]
  Potency: inactive
[9]
  Potency: inactive
[10]
  Potency: inactive
[11]
  Potency: inactive
[12]
  Potency: inactive
[15]
  outcome: inactive
[16]
  Potency: inactive
[17]
  Potency: inactive
[18]
  Potency: inactive

## CCCOCCO
[1]
  Potency: inactive
[2]
  Potency: inactive
[3]
  Potency: inactive
[4]
  Potency: inactive
[5]
  Potency: inactive
[6]
  Potency: inactive
[7]
  Potency: inactive
[8]
  Potency: inactive
[9]
  Potency: inactive
[10]
  Potency: inactive
[11]
  Potency: inactive
[14]
  Potency: inactive
[15]
  outcome: inactive
[16]
  Potency: inactive
[17]
  Potency: inactive
[18]
  Potency: inactive
